Positions count from the first letter of the chain named.
What was measured:
Assay in all cases: protein-binding microarray (PBM); PBM: ~300 nM protein, 6 mM HEPES pH 7.8, 80 mM KCl, 0.5 mM EDTA, 0.5 mM EGTA, 6% glycerol, 35 ng/ul poly-dIdC, 1% milk, 1 h, room temperature; Ap Aiptasia and Nv Nematostella (sea anemones) / Co Capsaspora / Aq Amphimedon (sponge) / Dm Drosophila / Hu human; RHD is the Rel homology domain; high values mean tight binding
Conditions in all cases: dsDNA, one strand shown
GST-Ap-NF-kB RHD = molecular target: T1, GST-Ap-NF-kB RHD (Exaiptasia pallida (Aiptasia), UniProt A0A913YAJ5 2-422)
T1 sequence: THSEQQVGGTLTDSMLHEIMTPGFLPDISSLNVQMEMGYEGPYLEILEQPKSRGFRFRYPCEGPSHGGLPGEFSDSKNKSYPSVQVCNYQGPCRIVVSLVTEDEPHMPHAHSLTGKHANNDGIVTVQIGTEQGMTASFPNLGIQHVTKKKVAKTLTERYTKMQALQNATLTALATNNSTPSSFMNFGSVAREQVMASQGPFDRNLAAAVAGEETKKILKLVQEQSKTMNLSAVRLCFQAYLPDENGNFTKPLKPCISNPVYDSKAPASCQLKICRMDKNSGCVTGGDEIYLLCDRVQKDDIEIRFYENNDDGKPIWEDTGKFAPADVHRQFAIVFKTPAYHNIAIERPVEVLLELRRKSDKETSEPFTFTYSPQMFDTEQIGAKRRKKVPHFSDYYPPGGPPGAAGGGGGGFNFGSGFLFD

[1] = molecular target: T2, GST-Nv-NF-kB (Cys allele) (Nematostella vectensis, UniProt E5G601 2-411)
T2 sequence: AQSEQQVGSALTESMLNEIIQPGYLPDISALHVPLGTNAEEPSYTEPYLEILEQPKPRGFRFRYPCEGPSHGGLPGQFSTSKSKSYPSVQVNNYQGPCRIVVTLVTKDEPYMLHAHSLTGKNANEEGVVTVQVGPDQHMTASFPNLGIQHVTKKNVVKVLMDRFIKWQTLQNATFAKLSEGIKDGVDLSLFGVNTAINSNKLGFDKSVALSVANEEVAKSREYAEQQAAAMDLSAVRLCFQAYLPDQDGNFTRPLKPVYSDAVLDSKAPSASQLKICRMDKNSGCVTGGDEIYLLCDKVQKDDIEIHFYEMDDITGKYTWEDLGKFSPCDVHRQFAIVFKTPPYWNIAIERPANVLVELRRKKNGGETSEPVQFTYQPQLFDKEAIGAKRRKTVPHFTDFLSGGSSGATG

[2] = molecular target: T3, GST-Nv-NF-kB (Ser allele) (Nematostella vectensis, UniProt A7UNT2 2-411)
T3 sequence: T2 sequence with Q21R, C66S, S207N, E215Q, V217A, E225K, A268E, D399E

GST-Co-NF-kB = molecular target: T4, GST-Co-NF-kB (Capsaspora owczarzaki, UniProt F1ARL5 200-546)
T4 sequence: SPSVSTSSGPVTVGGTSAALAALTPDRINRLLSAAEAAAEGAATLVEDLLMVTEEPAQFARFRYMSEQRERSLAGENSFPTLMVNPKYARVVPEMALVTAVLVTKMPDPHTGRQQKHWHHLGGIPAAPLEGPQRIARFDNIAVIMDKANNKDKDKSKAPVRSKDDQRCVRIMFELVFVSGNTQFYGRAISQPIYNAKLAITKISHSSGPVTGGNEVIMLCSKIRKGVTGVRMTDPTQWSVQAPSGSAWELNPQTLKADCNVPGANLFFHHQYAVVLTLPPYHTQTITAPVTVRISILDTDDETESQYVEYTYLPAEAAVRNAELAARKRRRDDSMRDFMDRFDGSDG

GST-Dm-Relish = molecular target: T5, GST-Dm-Relish (Drosophila melanogaster, UniProt Q94527 99-473)
T5 sequence: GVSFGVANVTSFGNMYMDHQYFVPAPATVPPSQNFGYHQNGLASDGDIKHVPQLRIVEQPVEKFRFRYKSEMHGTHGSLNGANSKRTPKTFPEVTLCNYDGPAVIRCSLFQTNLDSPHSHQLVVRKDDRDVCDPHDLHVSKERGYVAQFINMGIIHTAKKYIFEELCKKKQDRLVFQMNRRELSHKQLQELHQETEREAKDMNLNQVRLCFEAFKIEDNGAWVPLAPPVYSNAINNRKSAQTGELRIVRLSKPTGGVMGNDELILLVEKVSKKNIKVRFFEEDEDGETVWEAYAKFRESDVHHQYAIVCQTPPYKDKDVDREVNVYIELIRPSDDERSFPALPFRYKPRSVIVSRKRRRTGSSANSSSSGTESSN

GST-Aq-NF-kB = molecular target: T6, GST-Aq-NF-kB (Amphimedon queenslandica, UniProt A9Y5G7 2-389)
T6 sequence: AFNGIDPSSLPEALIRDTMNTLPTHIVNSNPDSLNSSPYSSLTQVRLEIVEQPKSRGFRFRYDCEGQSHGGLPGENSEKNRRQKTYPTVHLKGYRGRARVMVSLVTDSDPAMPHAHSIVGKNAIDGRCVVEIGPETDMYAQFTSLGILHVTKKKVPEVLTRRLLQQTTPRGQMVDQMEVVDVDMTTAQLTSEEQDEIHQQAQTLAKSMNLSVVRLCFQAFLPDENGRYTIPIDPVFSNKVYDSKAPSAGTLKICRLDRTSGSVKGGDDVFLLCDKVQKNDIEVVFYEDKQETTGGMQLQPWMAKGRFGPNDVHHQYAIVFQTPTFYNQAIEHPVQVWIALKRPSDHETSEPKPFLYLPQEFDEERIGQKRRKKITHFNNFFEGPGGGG

GST-Hu-p50 = GST-Hu-p50 (Homo sapiens, UniProt P19838 7-356)
GST-Hu-p50, sequence (P19838 7-356): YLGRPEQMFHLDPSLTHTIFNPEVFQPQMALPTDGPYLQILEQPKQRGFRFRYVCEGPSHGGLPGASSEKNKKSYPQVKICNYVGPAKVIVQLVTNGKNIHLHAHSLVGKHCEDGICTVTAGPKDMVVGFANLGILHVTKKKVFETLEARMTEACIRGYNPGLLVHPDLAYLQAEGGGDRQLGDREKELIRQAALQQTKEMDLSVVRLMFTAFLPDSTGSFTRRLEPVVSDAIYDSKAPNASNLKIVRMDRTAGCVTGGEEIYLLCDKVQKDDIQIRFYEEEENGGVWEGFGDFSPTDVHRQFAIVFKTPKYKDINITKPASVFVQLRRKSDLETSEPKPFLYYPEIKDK

Sequence | binding signal (GST-Ap-NF-kB RHD) [z-score] | binding signal [1] [z-score] | binding signal [2] [z-score] | binding signal (GST-Co-NF-kB) [z-score] | binding signal (GST-Dm-Relish) [z-score] | binding signal (GST-Aq-NF-kB) [z-score] | binding signal (GST-Hu-p50) [z-score]
CCGATTAACATCACGGGAACACCTGATGTTAATCGGGTCTTGATTCGCTTGACGCTGCTG | 1.81 | 1.11 | 1.02 | 1.95 | 4.06 | 2.73 | 1.28
CCGATTAACATCACAGAAATCCCTGATGTTAATCGGGTCTTGATTCGCTTGACGCTGCTG | 4.33 | 3.88 | 3.79 | 1.43 | 5.77 | 3.9 | 3.37
CCGATTAACATCAGGGGGGTAGATGATGTTAATCGGGTCTTGATTCGCTTGACGCTGCTG | 4.07 | 3.34 | 3.24 | 5.47 | 3.11 | 3.59 | 3.2
CCGATTAACATCAGGAATCTCCCTGATGTTAATCGGGTCTTGATTCGCTTGACGCTGCTG | 3.91 | 6.08 | 3.67 | 1.77 | 2.25 | 7.75 | 4.69
CCGATTAACATCAAAGCATCCCCTGATGTTAATCGGGTCTTGATTCGCTTGACGCTGCTG | 4.67 | 5.06 | 6.87 | 3.43 | 3.26 | 4.15 | 4.58
CCGATTAACATCAAATATCCCCCTGATGTTAATCGGGTCTTGATTCGCTTGACGCTGCTG | 8.79 | 8.51 | 8.83 | 8.39 | 7.63 | 6.9 | 6.58
CCGATTAACATCAGGGGGGTAAATGATGTTAATCGGGTCTTGATTCGCTTGACGCTGCTG | 4.89 | 4.22 | 4.83 | 7.69 | 4.17 | 4.53 | 4.35
CCGATTAACATCAAATAGTCCCCTGATGTTAATCGGGTCTTGATTCGCTTGACGCTGCTG | 7.11 | 7.06 | 6.71 | 4.46 | 5.51 | 6.32 | 5.39
CCGATTAACATCAGAAAACCCCATGATGTTAATCGGGTCTTGATTCGCTTGACGCTGCTG | 6.36 | 5.53 | 4.86 | 1.75 | 8.35 | 5.03 | 5.88
CCGATTAACATCAAGGGGGTATCTGATGTTAATCGGGTCTTGATTCGCTTGACGCTGCTG | 6.66 | 4.44 | 4.28 | 3.26 | 3.38 | 4.34 | 4.61
CCGATTAACATCAAGAATCCCCTTGATGTTAATCGGGTCTTGATTCGCTTGACGCTGCTG | 7.94 | 9.47 | 10.9 | 2.64 | 8.39 | 7.11 | 7.63
CCGATTAACATCAGATCTCCCCCTGATGTTAATCGGGTCTTGATTCGCTTGACGCTGCTG | 6.98 | 5.31 | 6.01 | 8.07 | 2.64 | 4.88 | 5.76
CCGATTAACATCAGGGAATTTAATGATGTTAATCGGGTCTTGATTCGCTTGACGCTGCTG | 3.7 | 6.07 | 6.59 | 4.07 | 4.24 | 5.09 | 4.45

Reference: publication PMC5700166
